High-throughput results: PubChem BioAssay, several laboratories
Sampled rows, rich in hits. Any-hit rate of the full collection: about 1.4%.
BCLXL inh – blocks human Bcl-xL binding to Bim BH3 peptide; hit rate 0.7% among 320,000; inhibition, % at 10.9 µM; GST-Bcl-xL / FITC-Bim BH3 peptide fluorescence polarization;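 active = inhibition above the mean of all tested compounds plus 3 SD, cutoff set per campaign, cut at about 30% in these data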;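 also: 0% = DMSO wells and 100% = unlabeled Bim-BH3 peptide competitor; inhibitors lower millipolarization by displacing the labeled peptide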
EBV gp42 block – EBV gp42 inhibition | Q1HVG2 | Fluorescence polarization binding assay, mP read-out | inhibition, % (tested at 21.74 µM) | hit rate 0.42% among 220,000 | AID 1085; in the data active = inhibition above about 50%
Target sequence (Q1HVG2 whole entry, looked up): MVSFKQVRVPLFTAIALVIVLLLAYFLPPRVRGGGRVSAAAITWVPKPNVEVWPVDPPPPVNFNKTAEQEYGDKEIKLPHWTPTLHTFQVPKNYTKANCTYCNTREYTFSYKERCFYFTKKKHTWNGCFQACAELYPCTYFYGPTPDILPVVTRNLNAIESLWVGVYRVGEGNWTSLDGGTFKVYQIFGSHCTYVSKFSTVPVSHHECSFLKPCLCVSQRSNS
eLon inh – E. coli protease La inhibition; inhibition, % at 7.94 µM; AID 602123; P0A9M0; purified E. coli Lon protease, fluorescence polarization; hit rate 0.42% among 360,000; in the data active = inhibition above about 13%, passing the limit was not always enough;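 also: 0% = enzyme with probe and DMSO and 100% = no enzyme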
MCL1 BIM primary – MCL1-BIM-BH3 interaction inhibition (human) | inhibition, % at 10.9 µM | Q07820 | GST-MCL1 / FITC-Bim-BH3 fluorescence polarization | hit rate 0.68% among 320,000;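 active = inhibition above the mean inhibition of all tested compounds plus 3 SD, set per campaign, cut at about 40% in these data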;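 also: 0% = DMSO wells and 100% = unlabeled Bim-BH3 peptide control; higher means more loss of mP so more displacement of Bim peptide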
Target sequence (Q07820 whole entry, looked up): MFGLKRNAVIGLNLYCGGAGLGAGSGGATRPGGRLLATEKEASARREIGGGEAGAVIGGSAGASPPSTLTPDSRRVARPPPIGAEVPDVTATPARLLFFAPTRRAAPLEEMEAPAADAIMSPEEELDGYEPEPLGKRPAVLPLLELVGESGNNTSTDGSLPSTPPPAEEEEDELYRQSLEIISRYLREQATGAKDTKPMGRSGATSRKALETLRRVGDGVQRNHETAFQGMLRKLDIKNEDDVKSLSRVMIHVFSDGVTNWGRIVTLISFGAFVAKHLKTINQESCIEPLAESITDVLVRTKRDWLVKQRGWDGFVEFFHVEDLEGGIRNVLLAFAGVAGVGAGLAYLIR
MEX-5 binding – C. elegans MEX-5 TCR-2 RNA binding activity | Q9XUB2 | MEX-5/FITC-TCR2 RNA binding, fluorescence polarization; active compounds read low | activity score (negative = inhibition of binding), % at 10 µM | hit rate 0.38% among 300,000 | AID 1832;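 active = inhibition past about -25% in most replicates, and total fluorescence under double the plate's negative control median, limit read from the data; inconclusive = replicates evenly split on the limit, or fluorescence at least double controls; inactive = too little inhibition in most replicates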;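 also: 0% = DMSO and -100% = 5 µM competing unlabeled TCR2 RNA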
GLD-1 RNA inh – GLD-1-TGE RNA interaction inhibition (C. elegans); hit rate 0.44% among 320,000; purified GLD-1 + fluorescein TGE RNA, fluorescence polarization; inhibition, % at 5.96 µM; AID 2280;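 active = percent inhibition above a per-plate cutoff, the plate mean of test compounds plus 3 SD, cut at about 30% in these data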;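 also: 0% = DMSO wells with GLD-1 and probe and 100% = wells lacking GLD-1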
E coli Lon conf – confirmation of E. coli Lon protease inhibitors | shares compounds with eLon inh | purified E. coli Lon, fluorescence polarization | inhibition, % at 7.94 µM | hit rate 31% among 1,400; in the data active = inhibition above about 16%;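 also: 0% = enzyme with probe and DMSO and 100% = no enzyme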
An asterisk follows results filed as active; ? = inconclusive; nt = no result shown; + = active, no number.

SMILES | BCLXL inh | EBV gp42 block | eLon inh | MCL1 BIM primary | MEX-5 binding | GLD-1 RNA inh | E coli Lon conf
Cc1cc2ccccc2n1CCNC(=O)Cc1ccccc1 | 7.2 | -9.8 | 9.4 | 7.6 | -1.1 | 16.0 | nt
CCN(CC)c1ccc2nc3ccc(N)cc3[n+](-c3ccccc3)c2c1 | nt | nt | 169.6* | nt | nt | nt | 123.9*
COc1ccc(NC(=O)CN(C)C(=O)/C=C/c2ccc(OCc3ccccc3)cc2)cc1 | -0.2 | nt | 19.2* | -8.2 | 0.7 | 5.2 | -7.7
CCOC(=O)c1c(C)[nH]c(C)c1C(=O)COC(=O)c1nc2nccc(C)n2n1 | -2.2 | -12.3 | -2.3 | -3.8 | 0.9 | -3.0 | nt
NNC(=O)c1ccc(CSc2nc3ccccc3s2)cc1 | 2.2 | -4.6 | -2.6 | -0.2 | 0.0 | 2.5 | nt
O=c1cc(-c2ccccc2Cl)oc2cccc(O)c12 | 7.5 | 7.6 | 0.0 | 6.3 | 0.6 | 4.1 | nt
CC(=O)N(C(C)=O)N1C(=O)c2cccc3c(N4CCOCC4)ccc(c23)C1=O | 42.8* | -21.5 | 39.2* | 27.7 | ? | 33.4* | 21.0*
N#Cc1ccc(NC(=O)CN2C(=O)NC3(CCCC3)C2=O)cc1 | 4.3 | nt | 6.2 | -12.0 | 0.4 | 4.1 | nt
Cn1nc2c3cc(F)ccc3n(Cc3ccc(F)cc3)cc-2c1=O | -1.1 | nt | 4.8 | -0.6 | 1.7 | 5.6 | nt
CSCCC(NC(=O)c1ccco1)C(=O)N1CCCCCCC1 (stereo not given) | 4.1 | nt | 21.5* | 5.3 | -0.2 | 8.2 | 15.1
CCOc1ncccc1C(=O)OCC(=O)Nc1cc(S(=O)(=O)N(CC)CC)ccc1C | 1.5 | -0.8 | 13.4* | -4.2 | 1.5 | 0.3 | -1.7
CCn1c2ccccc2c2cc(NS(=O)(=O)c3ccccc3C)ccc21 | 7.7 | -10.6 | 14.4* | 5.1 | 0.0 | 3.4 | -4.2
COc1ccc(S(=O)(=O)Cc2ccc(C(=O)NC3CCCCC3)o2)cc1 | 3.2 | nt | 26.8* | 1.5 | 1.2 | 0.3 | -8.3
O=C1OC(/C(=C\Nc2ccc(F)cc2F)[N+](=O)[O-])c2ccccc21 (stereo not given) | 8.1 | -2.2 | -5.8 | 2.3 | -2.4 | 4.7 | nt
CCc1[nH]nc2c1C1(CCN(C(=O)c3ccccc3)CC1)C(C#N)=C(N)O2 | 2.2 | -19.4 | -0.8 | -1.2 | -1.8 | -4.2 | nt
CCOC(=O)c1c(C)oc2ccc(O)cc12 | -3.3 | -6.4 | -2.7 | -4.8 | -1.0 | 5.8 | nt
CCOC(=O)c1c(C(C)(C)C)oc2ccc(O)cc12 | 1.7 | 6.6 | 19.7* | -6.7 | nt | 9.1 | 1.8
Cc1cc(C)cc(-n2ncc3c2CCCC3NC(=O)c2csnn2)c1 (stereo not given) | 3.8 | nt | -16.1 | 4.2 | 0.9 | 0.3 | nt
O=C1CCN(Cl)C(=O)N1Cl | nt | nt | -13.7 | nt | nt | nt | nt
CSc1ccccc1-c1nnc(-c2ccc(Cl)cc2Cl)o1 | -0.1 | -17.2 | 0.3 | -8.5 | 1.3 | 2.1 | nt
O=C(NCc1ccccc1)C(c1ccc(F)cc1)N(C(=O)c1csnn1)c1ccccc1 (stereo not given) | -2.7 | nt | -6.0 | -3.0 | -0.1 | 3.8 | nt
Cc1ccccc1NC(=O)CN1C(=O)NC2(CCc3ccccc32)C1=O (stereo not given) | 4.1 | nt | 7.1 | 5.0 | nt | -1.1 | nt
CC(C)C[C@@H](CN1CCC[C@H]1CN1C(=O)C(=O)NC[C@@H]1Cc1ccc(O)cc1)N1C[C@H](Cc2ccccc2)N(CCc2ccccc2)C(=O)C1=O | nt | nt | 10.8* | nt | nt | nt | -0.8
CCN1CCN(C(=O)c2ccc3c(c2)N(Cc2ccccc2F)C(=O)c2ccccc2S3(=O)=O)CC1 | -0.3 | nt | -5.7 | 6.5 | -1.5 | 3.4 | nt
CC(C(=O)N1CCCc2c1c(=O)oc1ccc(O)cc21)N1CCc2ccccc2C1 (stereo not given) | 5.0 | -10.8 | 16.2* | -3.2 | 0.1 | -6.0 | +
SMILES | BCLXL inh | EBV gp42 block | eLon inh | MCL1 BIM primary | MEX-5 binding | GLD-1 RNA inh | E coli Lon conf
Oc1[nH]c2ccccc2c1N=Nc1ccccc1Cl | nt | nt | -5.7 | nt | nt | nt | nt
O=C1CC(C(=O)Nc2ccccc2C(=O)O)C(c2ccccc2)O1 (stereo not given) | 5.4 | 2.9 | 18.5* | 4.2 | -0.8 | -4.1 | -12.3
C[N+]1(CC(=O)OC2CCCCCCCCCCC2)CCCC1 | -23.1 | -14.3 | 5.7 | -22.7 | 0.9 | 4.4 | nt
COc1cc(OC)cc(-c2c(-c3cccs3)c3cc(-c4cccc5[nH]ccc45)ccc3n2C)c1 | -11.3 | nt | -30.2 | -21.1 | nt | -25.4 | nt
CCOC(=O)c1c(C)oc2c1c(C=NCc1ccccn1)c(O)c1ccccc12 | nt | 2.6 | 123.6* | nt | nt | nt | 134.8*
CC(=O)Nc1cccc(-c2ccnc3c2CC(C)(C(=O)NCC2CC2)O3)c1 (stereo not given) | nt | nt | 47.4* | nt | nt | nt | -4.7
CC1CCCCN1CCNC(=O)c1cnn2ccccc12 (stereo not given) | 5.4 | -16.5 | 14.3* | 0.1 | -4.3 | 1.9 | -35.7
